Test results reported in article PMC8384837, “Expanding the binding specificity for RNA recognition by a PUF domain”.
Numbering of substitutions follows the chain as printed.

What was measured:
Experiment in all cases: yeast three-hybrid, YBZ-1, SC-Leu-His + 0.5 mM 3-AT, 4 days
Details in all cases: tags: N-Gal4 AD-HA kept; label: inside an RPR1-promoter hybrid RNA with tandem MS2 sites; ssRNA
PUM1 PUF domain R5-LHS = PUM1 PUF domain R5-LHS (Homo sapiens, UniProt Q14671 828-1176, C1007L;R1008H;Q1011S)
In short: (§1)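 A centromeric plasmid in strain YBZ-1 co-expressed Pumilio-1 PUF domain libraries, randomized at the three base-contacting residues of each repeat, with matching RNA elements; the strain carries a LexA–MS2 coat fusion and a HIS3 reporter. After four days on SC-Leu (input) or SC-Leu-His + 0.5 mM 3-AT (selection), the repeat regions were PCR-amplified and Illumina-sequenced. The interaction score is the log change in variant frequency from input to selection, using log2 and a pseudocount of 1 where absent.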

PUM1 PUF domain R5-GRT = PUM1 PUF domain R5-GRT (Homo sapiens, UniProt Q14671 828-1176, C1007G;Q1011T)
In short: as §1

PUM1 PUF domain R5-RGA = PUM1 PUF domain R5-RGA (Homo sapiens, UniProt Q14671 828-1176, C1007R;R1008G;Q1011A)
In short: as §1

PUM1 PUF domain R6-RYC = biological target: T1, PUM1 PUF domain R6-RYC (Homo sapiens, UniProt Q14671 828-1176, N1043R;Q1047C)
T1 sequence: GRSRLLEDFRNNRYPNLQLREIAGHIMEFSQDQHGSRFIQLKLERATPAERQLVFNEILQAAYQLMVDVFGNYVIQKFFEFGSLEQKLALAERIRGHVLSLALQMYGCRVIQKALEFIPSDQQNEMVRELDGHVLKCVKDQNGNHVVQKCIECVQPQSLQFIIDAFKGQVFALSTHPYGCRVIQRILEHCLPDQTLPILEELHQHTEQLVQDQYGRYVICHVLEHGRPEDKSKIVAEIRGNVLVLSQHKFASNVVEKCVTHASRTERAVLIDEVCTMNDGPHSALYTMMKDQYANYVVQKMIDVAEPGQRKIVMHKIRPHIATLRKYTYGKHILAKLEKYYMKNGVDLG
In short: as §1

PUM1 PUF domain R6-SWS = biological target: T2, PUM1 PUF domain R6-SWS (Homo sapiens, UniProt Q14671 828-1176, N1043S;Y1044W;Q1047S)
T2 sequence: T1 sequence with R216S, Y217W, C220S
In short: as §1

PUM1 PUF domain R6-GWR = biological target: T3, PUM1 PUF domain R6-GWR (Homo sapiens, UniProt Q14671 828-1176, N1043G;Y1044W;Q1047R)
T3 sequence: T1 sequence with R216G, Y217W, C220R
In short: as §1

PUM1 PUF domain R4-EYG = PUM1 PUF domain R4-EYG (Homo sapiens, UniProt Q14671 828-1176, N971E;H972Y;Q975G)
In short: as §1

PUM1 PUF domain R3-FCG = PUM1 PUF domain R3-FCG (Homo sapiens, UniProt Q14671 828-1176, C935F;R936C;Q939G)
In short: as §1

PUM1 PUF domain R3-PFF = PUM1 PUF domain R3-PFF (Homo sapiens, UniProt Q14671 828-1176, C935P;R936F;Q939F)
In short: as §1

PUM1 PUF domain R8-KHV = PUM1 PUF domain R8-KHV (Homo sapiens, UniProt Q14671 828-1176, N1122K;Y1123H;Q1126V)
In short: as §1

PUM1 PUF domain R3-YWW = PUM1 PUF domain R3-YWW (Homo sapiens, UniProt Q14671 828-1176, C935Y;R936W;Q939W)
In short: as §1

PUM1 PUF domain R3-DRE = PUM1 PUF domain R3-DRE (Homo sapiens, UniProt Q14671 828-1176, C935D;Q939E)
In short: as §1

PUM1 PUF domain R3-WCR = PUM1 PUF domain R3-WCR (Homo sapiens, UniProt Q14671 828-1176, C935W;R936C;Q939R)
In short: as §1

PUM1 PUF domain R6-VWH = biological target: T4, PUM1 PUF domain R6-VWH (Homo sapiens, UniProt Q14671 828-1176, N1043V;Y1044W;Q1047H)
T4 sequence: T1 sequence with R216V, Y217W, C220H
In short: as §1

PUM1 PUF domain R4-PYD = PUM1 PUF domain R4-PYD (Homo sapiens, UniProt Q14671 828-1176, N971P;H972Y;Q975D)
In short: as §1

PUM1 PUF domain R7-RTQ = PUM1 PUF domain R7-RTQ (Homo sapiens, UniProt Q14671 828-1176, S1079R;N1080T;E1083Q)
In short: as §1

PUM1 PUF domain R7-ISK = PUM1 PUF domain R7-ISK (Homo sapiens, UniProt Q14671 828-1176, S1079I;N1080S;E1083K)
In short: as §1

PUM1 PUF domain R1-EKK = PUM1 PUF domain R1-EKK (Homo sapiens, UniProt Q14671 828-1176, S863E;R864K;Q867K)
In short: as §1

PUM1 PUF domain R7-CFP = PUM1 PUF domain R7-CFP (Homo sapiens, UniProt Q14671 828-1176, S1079C;N1080F;E1083P)
In short: as §1

PUM1 PUF domain R5-QKR = PUM1 PUF domain R5-QKR (Homo sapiens, UniProt Q14671 828-1176, C1007Q;R1008K;Q1011R)
In short: as §1

## GGCUAGAACUAGUGGAUCCCCCGGCGCCCGGCGGCUCGAGCCCGGGUAAGUGUUAAUAGUCUGCAUGCCGCCGGGCGCCAUGCCUGCAGGUCGACUCUAGAAAACAUG
PUM1 PUF domain R5-LHS
  binding signal: 5.04 log2 enrichment (interaction score)
PUM1 PUF domain R5-GRT
  binding signal: 3.02 log2 enrichment (interaction score)
PUM1 PUF domain R5-RGA
  binding signal: 1.01 log2 enrichment (interaction score)

## GGCUAGAACUAGUGGAUCCCCCGGCGCCCGGCGGCUCGAGCCCGGGUAAGUGUAAAUAGUCUGCAUGCCGCCGGGCGCCAUGCCUGCAGGUCGACUCUAGAAAACAUG
PUM1 PUF domain R6-RYC
  binding signal: 4.42 log2 enrichment (interaction score)
PUM1 PUF domain R6-SWS
  binding signal: 4.04 log2 enrichment (interaction score)
PUM1 PUF domain R5-GRT
  binding signal: 2.94 log2 enrichment (interaction score)
PUM1 PUF domain R6-GWR
  binding signal: 6.56 log2 enrichment (interaction score)
PUM1 PUF domain R4-EYG
  binding signal: 3.15 log2 enrichment (interaction score)
PUM1 PUF domain R3-FCG
  binding signal: 0.82 log2 enrichment (interaction score)
PUM1 PUF domain R3-PFF
  binding signal: 1.1 log2 enrichment (interaction score)

## GGCUAGAACUAGUGGAUCCCCCGGCGCCCGGCGGCUCGAGCCCGGGUAAGGGUAAAUAGUCUGCAUGCCGCCGGGCGCCAUGCCUGCAGGUCGACUCUAGAAAACAUG
PUM1 PUF domain R8-KHV
  binding signal: 2.26 log2 enrichment (interaction score)

## GGCUAGAACUAGUGGAUCCCCCGGCGCCCGGCGGCUCGAGCCCGGGUAAGUGUAAGUAGUCUGCAUGCCGCCGGGCGCCAUGCCUGCAGGUCGACUCUAGAAAACAUG
PUM1 PUF domain R3-YWW
  binding signal: 4.57 log2 enrichment (interaction score)
PUM1 PUF domain R3-FCG
  binding signal: 5.32 log2 enrichment (interaction score)
PUM1 PUF domain R3-DRE
  binding signal: 5.66 log2 enrichment (interaction score)
PUM1 PUF domain R3-WCR
  binding signal: 4.82 log2 enrichment (interaction score)

## GGCUAGAACUAGUGGAUCCCCCGGCGCCCGGCGGCUCGAGCCCGGGUAAGCGUAAAUAGUCUGCAUGCCGCCGGGCGCCAUGCCUGCAGGUCGACUCUAGAAAACAUG
PUM1 PUF domain R8-KHV
  binding signal: 2.09 log2 enrichment (interaction score)

## GGCUAGAACUAGUGGAUCCCCCGGCGCCCGGCGGCUCGAGCCCGGGUAAGUGCAAAUAGUCUGCAUGCCGCCGGGCGCCAUGCCUGCAGGUCGACUCUAGAAAACAUG
PUM1 PUF domain R6-GWR
  binding signal: 3.5 log2 enrichment (interaction score)

## GGCUAGAACUAGUGGAUCCCCCGGCGCCCGGCGGCUCGAGCCCGGGUAAGUGUGAAUAGUCUGCAUGCCGCCGGGCGCCAUGCCUGCAGGUCGACUCUAGAAAACAUG
PUM1 PUF domain R5-GRT
  binding signal: 2.87 log2 enrichment (interaction score)

## GGCUAGAACUAGUGGAUCCCCCGGCGCCCGGCGGCUCGAGCCCGGGUAAGUGAAAAUAGUCUGCAUGCCGCCGGGCGCCAUGCCUGCAGGUCGACUCUAGAAAACAUG
PUM1 PUF domain R6-SWS
  binding signal: 3.49 log2 enrichment (interaction score)
PUM1 PUF domain R6-VWH
  binding signal: 7.07 log2 enrichment (interaction score)

## GGCUAGAACUAGUGGAUCCCCCGGCGCCCGGCGGCUCGAGCCCGGGUAAGUGUAUAUAGUCUGCAUGCCGCCGGGCGCCAUGCCUGCAGGUCGACUCUAGAAAACAUG
PUM1 PUF domain R4-PYD
  binding signal: 5.78 log2 enrichment (interaction score)
PUM1 PUF domain R4-EYG
  binding signal: 1.12 log2 enrichment (interaction score)

## GGCUAGAACUAGUGGAUCCCCCGGCGCCCGGCGGCUCGAGCCCGGGUAAGUUUAAAUAGUCUGCAUGCCGCCGGGCGCCAUGCCUGCAGGUCGACUCUAGAAAACAUG
PUM1 PUF domain R7-RTQ
  binding signal: 4.75 log2 enrichment (interaction score)
PUM1 PUF domain R7-ISK
  binding signal: 2 log2 enrichment (interaction score)

## GGCUAGAACUAGUGGAUCCCCCGGCGCCCGGCGGCUCGAGCCCGGGUAAGUGUAAAUUGUCUGCAUGCCGCCGGGCGCCAUGCCUGCAGGUCGACUCUAGAAAACAUG
PUM1 PUF domain R1-EKK
  binding signal: 2.94 log2 enrichment (interaction score)

## GGCUAGAACUAGUGGAUCCCCCGGCGCCCGGCGGCUCGAGCCCGGGUAAGUGUAAUUAGUCUGCAUGCCGCCGGGCGCCAUGCCUGCAGGUCGACUCUAGAAAACAUG
PUM1 PUF domain R3-PFF
  binding signal: 3.19 log2 enrichment (interaction score)
PUM1 PUF domain R3-WCR
  binding signal: 1.63 log2 enrichment (interaction score)

## GGCUAGAACUAGUGGAUCCCCCGGCGCCCGGCGGCUCGAGCCCGGGUAAGUAUAAAUAGUCUGCAUGCCGCCGGGCGCCAUGCCUGCAGGUCGACUCUAGAAAACAUG
PUM1 PUF domain R7-CFP
  binding signal: 2.42 log2 enrichment (interaction score)

## GGCUAGAACUAGUGGAUCCCCCGGCGCCCGGCGGCUCGAGCCCGGGUAAGUGUACAUAGUCUGCAUGCCGCCGGGCGCCAUGCCUGCAGGUCGACUCUAGAAAACAUG
PUM1 PUF domain R4-EYG
  binding signal: 0.47 log2 enrichment (interaction score)

## GGCUAGAACUAGUGGAUCCCCCGGCGCCCGGCGGCUCGAGCCCGGGUAAGUGUCAAUAGUCUGCAUGCCGCCGGGCGCCAUGCCUGCAGGUCGACUCUAGAAAACAUG
PUM1 PUF domain R5-LHS
  binding signal: 2.24 log2 enrichment (interaction score)
PUM1 PUF domain R5-GRT
  binding signal: 0.6 log2 enrichment (interaction score)
PUM1 PUF domain R5-RGA
  binding signal: 2.27 log2 enrichment (interaction score)
PUM1 PUF domain R5-QKR
  binding signal: 5.65 log2 enrichment (interaction score)
